Measured values as given in PubChem BioAssay AID371 (SRMLSC, 2006).
Screen size: about 3,300 compounds; about 280 (8.5%) were called active.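 Rule for the calls: active = mean growth inhibition over the two runs of 50% or more; inactive = mean growth inhibition under 50%.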 The sample as a whole holds a higher share of actives than the screen did.

assay: A549 NSCLC cell proliferation inhibitors – ATP luminescence, human non-small cell lung line, primary screen (AID 371); conditions: at 10 µM, hits give high values;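 note: compound exposure lasted 72 h before the ATP read; 0% = untreated cell signal and 100% = no luminescence left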

Growth inhibition, inactive:
O=C(Nc1ccccn1)c1ccc(=O)[nH]n1 5.88%, COc1cccc(-c2nnc3sc(-c4ccccc4)nn23)c1 8.34%, COC(=O)CSc1nc(N)nc(C)c1Br 0.51%, CCCCCCn1c(SCCN2CCOCC2)nc2c1c(=O)[nH]c(=O)n2C 7.31%, Cc1nnc(SCCC#N)n(CCC#N)c1=O -2.27%, COc1cc(C(=O)Nc2ccc(O)cc2C(=O)O)ccc1OC(C)=O 2.72%, CC1(C)Cc2c(C#N)c(N3CCN(C(=O)c4ccccc4)CC3)nc(-c3ccco3)c2CS1 12.2%, COc1ccc(OC)c(C2C(C#N)=C(N)Oc3cc(C)[nH]c(=O)c32)c1 (configuration not stated) 3.98%, Cc1cccc(OCC(=O)NCC(=O)n2nc(C)cc2C)c1 1.47%, CCN(CC)c1ccc2cc(-c3nnc(-c4ccncc4)o3)c(=O)oc2c1 11.3%, O=S(=O)(c1ccccc1)N1CCC(N2CCN(c3ccccc3)CC2)CC1 4.82%, COc1ccc(C2=Nn3c(nnc3-c3cccnc3)SC2)cc1OC 25%, COc1ccc(-n2c(SCC(N)=O)nc3sc4c(c3c2=O)CCN(C)C4)cc1 8.23%, Clc1ccc2[nH]c3c(NCCN4CCOCC4)ncnc3c2c1 34.3%, O=C(CCC1CCCC1)N1CCC(N2CCN(c3ccccc3)CC2)CC1 17.9%, COC(=O)NCC12CC3CC(C1)CC(CNC(=O)OC)(C3)C2 2.32%, CCC(=O)Oc1oc(-c2ccccc2)nc1C=Nc1ccccc1OC 48.5%, Cc1cc(C)n(CC2CC(=O)N(c3ccc(F)c(Cl)c3)C2=O)n1 (configuration not stated) 1.52%, Cc1c(/C(O)=C2\C(=O)C(=O)N(CCN(C)C)C2c2cccs2)cnn1-c1ccccc1 (configuration not stated) 0.12%, COc1cccc(OC)c1OCC(C)CNCC1CCCO1 (configuration not stated) 3.8%, CCCCOC(=O)CSC1=C(C#N)C(c2ccc3c(c2)OCO3)CC(=O)N1 (configuration not stated) 40.3%, CC(C)OCCCn1c(=N)c(C(N)=S)cc2c(=O)n3ccccc3nc21 42.5%, CC(C)CN1C(=O)NC(NC(=O)c2cccnc2)(C(F)(F)F)C1=O (configuration not stated) -0.36%, c1ccc(C2Nc3ccccc3-c3nc4ccccc4n32)nc1 (configuration not stated) 26%, COC(=O)CSc1nc(C)c(Oc2ccccc2)c(=O)[nH]1 -3.23%, CCOC(=O)c1ccc(NCC(O)COc2ccccc2)cc1 (configuration not stated) 31.1%, CCNc1nc(NC(C)C)nc(N(C#N)C(C)C(=O)N(C)C)n1 (configuration not stated) 2.18%, COc1cccc(OCCN2CCN(c3ncnc4c3cnn4-c3ccccc3)CC2)c1 46.7%, COc1ccc(Nc2nnc(C)c3ccccc23)cc1C(N)=O -0.95%, CCn1c(SCC(=O)Nc2ccccc2C(=O)OC)nnc1-c1ccc(N)cc1 -4.2%, COc1ccc(N2CC(=O)N(c3ccc(OC)c(OC)c3)CC2=O)cc1OC -2.72%, CCOc1ccc(NC(=O)c2nn(C)cc2Br)cc1 20.1%, N/C(CCCN1CCCCC1)=N/O -8.24%, COc1cccc(C(=O)OCCN(C)C(C)(C)C)c1 0.03%, CCCSc1nnc2n(Cc3ccccc3)c(=O)c3c4c(sc3n12)CCC4 13.6%, Oc1ccccc1CNn1cnnc1 7.07%, Cc1noc(NS(=O)(=O)c2ccc(NC(=O)COc3ccccc3)cc2)c1C -8.3%, COc1ccc(Nc2cc(C)nc3ccccc23)cc1 31.3%, Fc1ccccc1-c1nc(NCCCN2CCOCC2)c2ccccc2n1 4.04%, C[C@]12CC[C@@H]3c4ccc(O)cc4CC[C@H]3[C@@H]1CCC2=O 14.8%, CCOC(=O)C1=C(c2ccccc2)NC(SCC(=O)Nc2ccccc2C)=C(C#N)C1c1ccco1 (configuration not stated) 38.8%, Cc1ccc(OCC(=O)N2CCC(N3CCCCCC3)CC2)cc1 0.02%, COc1ccc(OC)c(NC(=O)CSC2=C(C#N)C(c3ccco3)C3=C(CCCC3=O)N2)c1 (configuration not stated) 16.1%, O=C1c2ccccc2C(=O)N1CC1c2ccccc2CCN1C(=O)N1CCOCC1 (configuration not stated) 5.08%, CCC(C)Nc1nc(OC)nc(N(C)C#N)n1 (configuration not stated) -4.98%, CCN(CC)CCCN1C(=O)C(=O)/C(=C(/O)c2ccccc2)C1c1cc(OC)ccc1OC (configuration not stated) 6.35%, Cn1c(=O)c2c(nc(NCc3ccc4c(c3)OCO4)n2Cc2ccccc2Cl)n(C)c1=O 20.1%, Cc1nnc2n(-c3ccccc3)c(=O)c3c4c(sc3n12)COC(C(C)C)C4 (configuration not stated) 13.4%, COC(=O)/C(C#N)=C1/SC=C(C)N1c1ccccc1 4.54%

Growth inhibition, active:
C=C1[C@@H](C)C2[C@H](Cc3ccccc3)NC(=O)[C@]23OC(=O)CC[C@H](O)CCC[C@H](C)C/C=C/[C@H]3[C@@H]1O (some centres not stated) 61%, Nc1nc(N)c2nc(-c3ccccc3)c(N)nc2n1 82.4%, Cc1cccc(C)c1NC(=O)CSCC(=O)c1ccc(O)c(O)c1 76.2%, CC(C)C(=O)N1CCN(c2nc(-c3ccccc3)c3c(c2C#N)CCCC3)CC1 68%, CN1CCc2c(C#N)c(N3CCCCC3)nc(NCc3ccccc3)c2C1 90.4%, COc1ccc(OC)c(NS(=O)(=O)c2ccc(N3CCCC3=O)cc2)c1 62.5%, COc1cccc(Cn2c(NCc3ccco3)nc3c2c(=O)n(C)c(=O)n3C)c1 51.8%, CCCSc1ccc2nc(NC(=O)OC)[nH]c2c1 53.2%, OCCN1CCN(CCCN2c3ccccc3Sc3ccc(C(F)(F)F)cc32)CC1 92.3%, CN(C)CC(O)COc1ccc(C(C)(C)c2ccc(OCC(O)CN(C)C)cc2)cc1 (configuration not stated) 89.2%, CC(C)(C)c1ccc(C(O)CCCN2CCC(C(O)(c3ccccc3)c3ccccc3)CC2)cc1 (configuration not stated) 95.9%, CCN(CC)c1ccc(-c2nn3c(-c4cccnc4)nnc3s2)cc1 80.9%, COC1=CC(=O)CC(C)C12Oc1c(Cl)c(OC)cc(OC)c1C2=O (configuration not stated) 51.2%
